From PubChem BioAssay AID2546 (National Center for Advancing Translational Sciences (NCATS), 2010)
Out of some 310,000 compounds screened, about 11,000 (3.5%) were called active. About 8% were inconclusive and are not listed. Calls come from the whole dose curve; as a rule, active = well fitted inhibition curve with a large enough effect; inconclusive = small, poorly fitted or top-dose-only effect, or effect the other way; inactive = flat fitted curve, though single readings scatter. The list comes from a sample in which actives are over-represented; it also holds similar structures and randomly drawn compounds. Entries that show only a call come without a potency.

Assay: VP16 counterscreen qHTS for inhibitors of ROR gamma transcriptional activity;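 note: Gal4-VP16 expression switched on by copper sulfate through the metallothionein promoter; nearly all actives have a fitted effect of over 50% in size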
Settings: Drosophila S2 Gal4-VP16 UAS-luciferase, luminescence, 20 h; series mostly up to 53.6 µM
Potency is the fitted concentration of half-maximal effect.

| Structure (SMILES) | Potency |
| --- | --- |
| CC1CN/C(=C\C(=O)c2ccc(Br)cc2)C(=O)N1 (stereo not drawn) | 11.2 µM (active) |
| COC(=O)c1cc(-c2cccs2)nc2ccccc12 | inactive |
| C/C(=N/NC(=O)c1ccc(Br)o1)c1ccc(C)o1 | inactive |
| COc1ccc(NC(=O)C2COc3ccccc3O2)cc1 (stereo not drawn) | inactive |
| CCCOC(=O)Nc1sc2c(c1C(=O)OCC)CCC2 | inactive |
| CCC(=O)N1CCN(c2ccccc2NC(=O)COc2cccc(C)c2C)CC1 | inactive |
| Cc1ccc(NS(=O)(=O)c2ccc(C(C)(C)C)cc2)cn1 | inactive |
| CN(C)CCCn1c(=O)n(Cc2ccccc2)c(=O)c2c3c(sc21)CCCCC3 | inactive |
| CSc1ncccc1C(=O)Nc1ccc(C)cn1 | inactive |
| O=C1CCC(C(=O)N2CCN(c3ccccc3Cl)CC2)CN1CC1CCCCC1 (stereo not drawn) | inactive |
| COc1ccc(OC)c(C(C)NC(=S)Nc2ccc(S(=O)(=O)Nc3ncccn3)cc2)c1 (stereo not drawn) | inactive |
| COc1ccccc1-c1nnc(SCC(=O)Nc2ccccc2)o1 | inactive |
| O=C(CSc1ncn[nH]1)Nc1nc(-c2cccc([N+](=O)[O-])c2)cs1 | 17.8 µM (active) |
| COc1ccc(OC)c(S(=O)(=O)N2CCCC(C(=O)NCCc3ccccc3)C2)c1 (stereo not drawn) | inactive |
| COc1ccccc1CN1CC(C(=O)NCCc2cn[nH]c2)CCC1=O (stereo not drawn) | inactive |
| O=C(NC(Nc1nc2ccc([N+](=O)[O-])cc2s1)(C(F)(F)F)C(F)(F)F)c1ccccc1 | 2.82 µM (active) |
| CC(C)OCCCNC(=O)CN1C(=O)/C(=C/c2ccccc2F)Oc2ccccc21 | inactive |
| CC1CCCN(S(=O)(=O)c2ccc(C(=O)Nc3nnc(-c4ccncc4)o3)cc2)C1 (stereo not drawn) | inactive |
| COc1cccc(/C=C2\Sc3ccc(C(=O)NCC4CCCO4)cc3N(C)C2=O)c1 (stereo not drawn) | inactive |
| COc1ccc(C(=O)c2c(C)c(CCC#N)n3ccccc23)c(OC)c1 | inactive |
| CCNC(=S)N1CCN(C(=O)c2ccco2)CC1 | inactive |
| CC(=O)Nc1cccc(NC(=O)c2c(-c3ccccc3)noc2C)c1 | inactive |
| CC(C)[C@H](NC(=O)N1CCn2c1nc1ccccc12)C(=O)NCCc1ccccc1 | inactive |

| Structure (SMILES) | Potency |
| --- | --- |
| Cc1c(Cl)cccc1NC(=S)NCc1ccc2c(c1)OCO2 | 11.2 µM (active) |
| COc1ccc(CCNC(=O)C2CCCN(S(=O)(=O)c3ccc(OC)cc3)C2)cc1 (stereo not drawn) | inactive |
| COc1ccc(NC(=O)c2cc(-c3cc(OC)c(OC)c(OC)c3)nc3ccccc23)c(OC)c1 | inactive |
| CN(C)CCNC(=O)c1[nH]nc2c1CCc1ccccc1-2 | inactive |
| COc1cccc(C(=O)CC(=O)C(=O)Nc2ccc([N+](=O)[O-])cc2C)c1 | inactive |
| Cc1csc(NC(=O)NC2(C(F)(F)F)Oc3ccccc3O2)n1 | inactive |
| CC(=O)N1CCCc2cc(S(=O)(=O)N3CCCC(C(=O)N4CCN(c5cccc(Cl)c5)CC4)C3)ccc21 (stereo not drawn) | 3.98 µM (active) |
| CS(=O)(=O)N1CCc2cc(C(=O)Nc3ccccc3Br)ccc21 | inactive |
| CCOc1cc(/C=N/Nc2cc(C)nc3ccc(C)cc23)ccc1O | inactive |
| Cc1cccc(N=Nc2c(C)[nH]n(-c3ccccc3)c2=O)c1 | inactive |
| CN(c1ccccc1)S(=O)(=O)c1ccc(Cl)c(C(=O)OCC(N)=O)c1 | inactive |
| CC1=CC(C)(C)Nc2ccc(OC(=O)CN3C(=O)C4CCCCC4C3=O)cc21 (stereo not drawn) | 7.94 µM (active) |
| S=C(Nc1cccc(Cl)c1)Nc1ccc2cn[nH]c2c1 | inactive |
| CC(=O)Nc1ccc(NC(=O)CC2CCCC2)cc1 | inactive |
| Cc1[nH]c2ccc(C(=O)N3CCN(C)CC3)cc2c1C | inactive |
| O=C(CN1CCN(Cc2ccccc2)CC1)Nc1ccc(F)c(F)c1 | inactive |
| O=C(NCc1ccccn1)c1cc(-c2ccccc2Cl)on1 | inactive |
| COc1ccc2c(c1OC)C(=O)N(c1ccc(O)cc1)C2 | inactive |
| COCCNC(=O)COc1ccc(N(C)S(=O)(=O)c2ccc3ccccc3c2)cc1 | inactive |
| COc1ccc2nc(NC(=O)NC3CCCCC3)sc2c1 | inactive |
| Cc1ccc(/C=C2/SC(=S)N(CCC(=O)NCCCN3CCOCC3)C2=O)cc1 | inactive |
| Cc1ccnc(N2CCCC(C(=O)NC3CC3)C2)n1 (stereo not drawn) | inactive |
| c1ccc(-c2noc(-c3cccs3)n2)nc1 | 12.6 µM (active) |

| Structure (SMILES) | Potency |
| --- | --- |
| COc1ccc(C(C)NC(=O)C23CC4CC(CC(C4)C2)C3)cc1 (stereo not drawn) | inactive |
| O=C(/C=C/c1ccc2c(c1)OCCO2)c1ccc(O)cc1 | 4.47 µM (active) |
| Cc1ccc(S(=O)(=O)N2CCOCC2)cc1C(=O)NCc1ccc(F)cc1 | inactive |
| Cc1cccc(N=C2NN=C(c3c[nH]c4ccccc34)CS2)c1 | 7.94 µM (active) |
| CCCn1nnnc1NCc1ccc(OC)cc1 | inactive |
| CCNC(=S)Nc1cccc(Cl)c1C | 17.8 µM (active) |
| CN1C(=O)CN2CCc3ccccc3C2c2cc(Cl)ccc21 (stereo not drawn) | inactive |
| COc1ccc2cc(C(=O)C3CCCN(C(=O)c4sc(C)nc4C)C3)ccc2c1 (stereo not drawn) | inactive |
| CC(Oc1cccc(Cl)c1)C(=O)NC1CC(C)(C)NC(C)(C)C1 (stereo not drawn) | inactive |
| O=C(Nc1cccc(Cl)c1Cl)c1ccccc1NC(=O)C1CC=CCC1C(=O)O (stereo not drawn) | inactive |
| Cc1cc(/C=N/NC(=O)c2cccnc2)c(C)n1CC(C)C | inactive |
| CCOC(=O)C1CN(S(=O)(=O)c2ccc(OC)cc2)c2cc(Cl)ccc2O1 (stereo not drawn) | inactive |
| CCOC(=O)[C@@H]1[C@H]2COc3ccc(Br)cc3[C@H]2N2C(=O)N(c3ccc(Cl)cc3)C(=O)[C@@]12C | inactive |
| CS(=O)(=O)N1CCN(CC(=O)NC2CCCC2)CC1 | inactive |
| Cc1cc(OCc2cc(C(=O)NCc3cc(C(C)C)no3)no2)cc(C)c1Cl | inactive |
| O=C(CC1Nc2ccccc2NC1=O)Nc1ccccc1NC(=O)CC1Nc2ccccc2NC1=O (stereo not drawn) | inactive |
| C=C1C(=CC=C2CCC[C@@]3(C)[C@@H]2CC[C@H]3[C@H](C)CCCC(C)C)C[C@@H](O)C[C@@H]1O | inactive |
| CC(C)CC(=O)NC(=S)Nc1cc(C(=O)O)ccc1Cl | inactive |
| O=C(Nc1ccc(O)cc1)c1ccc(NC(=O)c2ccco2)cc1 | inactive |
| COc1ccc(C(O)(C2CCCCC2)C(CN2CCCC2)c2ccccc2)cc1 (stereo not drawn) | inactive |
| NC(=O)CC(NC(=O)Cc1ccc(Br)cc1)c1ccc(NC2CC3CCC2C3)c([N+](=O)[O-])c1 (stereo not drawn) | inactive |
| COc1cc(S(=O)(=O)N2CCN=C2c2ccccc2)ccc1Cl | inactive |
